The list is not random: actives were taken first. Their share in the collection is about 3.4%.
ADAM10 inh: inhibitors of human ADAM10; O14672; AID 720582; recombinant ADAM10, EDANS/DABCYL FRET peptide cleavage, 3 h; inhibition, % at 7 µM; 370,000 tested, 0.62% active;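 active = inhibition above a per-campaign cutoff equal to the mean of compounds falling between control-based bounds plus 3 SD, cut at about 20% in these data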;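 also: 0% = DMSO wells while the 100% control is not disclosed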
sPLA2-III inh: Inhibits HGIII-sPLA2 liposome hydrolysis, primary screen | QFRET BODIPY PC-A2 liposome hydrolysis, fluorescence | inhibition, % at 12.2 µM | AID 743126 | 370,000 tested, 0.56% active;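 active = inhibition above mean plus 3 SD of compounds lying within the high and low control bounds, cut at about 19% in these data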;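 also: 0% = median of test compound wells and 100% = no enzyme DMSO wells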
ADAM17 inh: inhibitors of human ADAM17; inhibition, % at 6.95 µM; 370,000 tested, 0.83% active; recombinant ADAM17, EDANS/DABCYL FRET peptide cleavage; P78536; AID 720648;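 active = inhibition above the mean of compounds lying between control limits plus 3 SD, set per campaign, cut at about 8.5% in these data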;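 also: 0% = DMSO-only wells as the low control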
PLC-beta3 inh: blocks human PLC-beta3 enzyme activity. Q01970. Purified PLC-beta3, fluorogenic substrate, fluorescence. inhibition, % at 12.2 µM. 370,000 tested, 0.18% active; in the data active = inhibition above about 11%;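 also: 0% = median of compound wells on plate and 100% = full blocker control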
KLK7 zymogen act: activates the human kallikrein-7 zymogen | activation, % at 7 µM | P49862 | 370,000 tested, 0.9% active | purified proKLK7, EDANS-DABCYL substrate fluorescence; 100% is mature enzyme control, 0% vehicle;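 active = activation above the mean of all tested compounds plus 3 SD, computed per campaign excluding outliers beyond control limits, cut at about 13% in these data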
PLC-gamma1 inh: blocks human PLC-gamma1 enzyme activity | AID 720700 | P19174 | 370,000 tested, 0.84% active | inhibition, % at 12.2 µM | purified PLC-gamma1, fluorogenic substrate, fluorescence; in the data active = inhibition above about 9.5%
KLK7 act conf: confirmation of human kallikrein-7 zymogen activators; activation, % at 7 µM; 3,200 tested, 68% active; purified proKLK7, EDANS-DABCYL substrate fluorescence; scaled: vehicle 0, mature enzyme 100; shares compounds with KLK7 zymogen act;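 active = activation, as change over the incubation, above the mean of all tested compounds plus 3 SD, cut at about 13% in these data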
EDANS interfere: fluorescence interference counter-screen for KLK7 activators; shares compounds with KLK7 zymogen act; EDANS-DABCYL substrate fluorescence interference, no enzyme, 4 h; solvent 0%, active enzyme control 100%; activation, % at 7 µM; 3,200 tested, 80% active;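 active = activation above the all-compound mean plus 3 SD, ignoring values outside control-based bounds, cut at about 4.8% in these data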;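 also: value is the 4 h activation minus the activation read at time zero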
K7 EDANS ctr: EDANS fluorescence interference in dose response, no enzyme; EDANS-DABCYL peptide fluorescence interference; shares compounds with KLK7 zymogen act; EC50, µM; 250 tested, 20% active;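 active = compounds that raise the fluorescence signal in this interference counterscreen, with EC50 at or below 10 µM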;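 also: intact quenched peptide substrate alone read at 355 nm excitation and 520 nm emission; signal is fluorescence gain from T0 to T4 after four hours at room temperature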
* hit, by the source's call.

Screening CC(C)CSc1ncccc1-c1nc2ccccc2[nH]1 returned ADAM10 inh -30, sPLA2-III inh 0, ADAM17 inh -9, PLC-beta3 inh -8, KLK7 zymogen act 0 and PLC-gamma1 inh -2.
`COC(=O)c1ccc(C2C(C#N)=C(C)NC3=C2C(=O)CC(C)(C)C3)cc1` (stereo not given) gave ADAM10 inh inactive, sPLA2-III inh 1, ADAM17 inh inactive, PLC-beta3 inh inactive, KLK7 zymogen act 36*, PLC-gamma1 inh inactive, KLK7 act conf 43*, EDANS interfere 30* and K7 EDANS ctr >70.
O=C(NC1CCCCN(Cc2cccc(C(F)(F)F)c2)C1=O)C1C2CC3CC(C2)CC1C3 (stereo not given) was read as ADAM10 inh 3, sPLA2-III inh 2, ADAM17 inh 3, PLC-beta3 inh 4, KLK7 zymogen act 0 and PLC-gamma1 inh -1.
CC(=O)c1cc(-c2ccccc2-c2ccccc2)c(=O)n2c1CCC2 was read as ADAM10 inh -7, sPLA2-III inh 6, ADAM17 inh -8, PLC-beta3 inh -4, KLK7 zymogen act 0 and PLC-gamma1 inh -3.
O=c1[nH]c(NCCCO)nc2c1C1(CCCC1)Cc1ccccc1-2 was read as ADAM10 inh inactive, sPLA2-III inh -21, ADAM17 inh inactive, PLC-beta3 inh inactive, KLK7 zymogen act 13*, PLC-gamma1 inh inactive, KLK7 act conf -43 and EDANS interfere -53.
For Cc1ccc2nc(NC(=O)c3ccc4ncsc4c3)sc2c1 the results were ADAM10 inh -82, sPLA2-III inh 0, ADAM17 inh -11, PLC-beta3 inh -114, KLK7 zymogen act 15*, PLC-gamma1 inh -82, KLK7 act conf 15*, EDANS interfere 6.8* and K7 EDANS ctr inactive.
Screening CCCCN1CC(=O)N2[C@H](C[C@@]3(C)c4ccccc4N(S(=O)(=O)c4ccccc4)[C@@H]23)C1=O returned ADAM10 inh -3, sPLA2-III inh 1, ADAM17 inh -4, PLC-beta3 inh 2, KLK7 zymogen act 1 and PLC-gamma1 inh -3.
Screening COC(=O)C1=C(C)N(Cc2cccc(C(F)(F)F)c2)C(=NCC2CC2)NC1c1cccc(F)c1 (stereo not given) returned ADAM10 inh -5, sPLA2-III inh -6, ADAM17 inh -4, PLC-beta3 inh 1, KLK7 zymogen act 0 and PLC-gamma1 inh 1.
CCCN1CCS(=O)(=O)N(Cc2cn(Cc3ccc(OC)cc3)nn2)C(C(=O)OC)C1 (stereo not given) was read as ADAM10 inh -4, sPLA2-III inh 3, ADAM17 inh -5, PLC-beta3 inh -2, KLK7 zymogen act 0 and PLC-gamma1 inh -3.
O=C(Nc1nnc(C2CCCC2)s1)C1CCN(S(=O)(=O)c2ccc(Cl)cc2)CC1 was read as ADAM10 inh 11, sPLA2-III inh 0, ADAM17 inh -3, PLC-beta3 inh 2, KLK7 zymogen act 0 and PLC-gamma1 inh -2.
`CC(C)(C)CC(=O)Nc1cccc(-c2cn3cccnc3n2)c1` gave ADAM10 inh inactive, sPLA2-III inh 6, ADAM17 inh inactive, PLC-beta3 inh inactive, KLK7 zymogen act 25*, PLC-gamma1 inh inactive, KLK7 act conf 16* and EDANS interfere 19*.
`O=C(Nc1ccccc1)Nc1sccc1-c1nc2ccccc2s1` gave ADAM10 inh -67, sPLA2-III inh -5, ADAM17 inh -29, PLC-beta3 inh -348, KLK7 zymogen act 35*, PLC-gamma1 inh -304, KLK7 act conf -212 and EDANS interfere -177.
For O=C1Nc2ccccc2/C1=C/c1cnc(-c2ccccc2)[nH]1 the results were ADAM10 inh 6, sPLA2-III inh -11, ADAM17 inh 0, PLC-beta3 inh -54, KLK7 zymogen act 20*, PLC-gamma1 inh -31, KLK7 act conf 40* and EDANS interfere 54*.
COc1ccc(CNC(=O)/C=C/c2ccc(S(=O)(=O)NCc3ccco3)cc2)cc1OC was read as ADAM10 inh 7, sPLA2-III inh -16, ADAM17 inh 2, PLC-beta3 inh 6, KLK7 zymogen act 1 and PLC-gamma1 inh 1.
`COc1ccc2oc(C(=O)Nc3nnc(C)s3)c(C)c2c1` gave ADAM10 inh -354, sPLA2-III inh 0, ADAM17 inh -79, PLC-beta3 inh -271, KLK7 zymogen act 21*, PLC-gamma1 inh -221, KLK7 act conf 1 and EDANS interfere 3.
C=CCOc1ccc(/C=N/NC(=O)c2c(C)nc3ccc(Cl)cn23)cc1 was read as ADAM10 inh 2, sPLA2-III inh 0, ADAM17 inh 2, PLC-beta3 inh -10, KLK7 zymogen act 23*, PLC-gamma1 inh -5, KLK7 act conf 348* and EDANS interfere 333*.
CC(C)C[C@H]1COc2cccc(F)c2S(=O)(=O)N1Cc1cn(CC2CCCCC2)nn1 was read as ADAM10 inh -14, sPLA2-III inh 15, ADAM17 inh -2, PLC-beta3 inh -4, KLK7 zymogen act 1 and PLC-gamma1 inh 3.
`Cc1oc2c(C)c3oc(=O)c(CCC(=O)NCCCCCC(=O)O)c(C)c3cc2c1C` gave ADAM10 inh -196, sPLA2-III inh 7, ADAM17 inh -91, PLC-beta3 inh inactive, KLK7 zymogen act 21*, PLC-gamma1 inh -427, KLK7 act conf 14*, EDANS interfere 9.3* and K7 EDANS ctr >69.
Screening Cc1cc(N2CCN(C(=O)OC(C)(C)C)C[C@@H]2C)ccc1Br returned ADAM10 inh -3, sPLA2-III inh 3, ADAM17 inh -1, PLC-beta3 inh 4, KLK7 zymogen act 1 and PLC-gamma1 inh 3.
For CN(C(=O)c1ccncc1)c1nnc(-c2ccccn2)s1 the results were ADAM10 inh inactive, sPLA2-III inh -2, ADAM17 inh -127, PLC-beta3 inh -34, KLK7 zymogen act 64*, PLC-gamma1 inh -36, KLK7 act conf 88* and EDANS interfere 81*.
COc1ccc(CCC(=O)N2CCN(S(=O)(=O)c3ccc(C)cc3)CC2)cc1 was read as ADAM10 inh -9, sPLA2-III inh 10, ADAM17 inh -3, PLC-beta3 inh -3, KLK7 zymogen act 0 and PLC-gamma1 inh 2.

Screening results deposited in PubChem BioAssay by The Scripps Research Institute Molecular Screening Center.
